B2AR arrestin: qHTS assay of beta-arrestin-biased ligands of beta2-adrenergic receptor; Potency, µM (titrated, usually from 46.1 µM), actives largely listed as activators; beta-arrestin recruitment to beta2AR, cell-based reporter; 330,000 compounds, 0.02% hits; AID 492947, 2010; note: nearly all actives have a fitted effect of over 65% in size
Target sequence (P07550 whole entry, looked up): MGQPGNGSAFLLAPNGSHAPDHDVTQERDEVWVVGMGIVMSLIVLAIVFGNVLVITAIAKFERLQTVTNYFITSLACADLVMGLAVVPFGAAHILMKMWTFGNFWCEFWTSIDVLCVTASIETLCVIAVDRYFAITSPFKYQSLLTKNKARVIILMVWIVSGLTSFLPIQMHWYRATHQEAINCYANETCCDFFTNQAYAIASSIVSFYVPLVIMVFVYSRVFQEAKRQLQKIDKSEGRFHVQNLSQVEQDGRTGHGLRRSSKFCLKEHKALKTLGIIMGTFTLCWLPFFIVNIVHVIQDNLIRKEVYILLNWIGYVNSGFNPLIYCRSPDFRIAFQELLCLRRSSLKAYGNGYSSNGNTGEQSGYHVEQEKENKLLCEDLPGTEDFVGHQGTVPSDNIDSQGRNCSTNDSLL
DRD3 antagonist: qHTS of D3 Dopamine Receptor Antagonist: qHTS. 360,000 compounds, 2.5% hits. D3R cells, DiscoveRx beta-arrestin luminescence, antagonist mode; stronger effect = lower value. max response, negative = inhibition, %. AID 652054, 2013. D(3) dopamine receptor (Homo sapiens), P35462; in the data active = max response below about -50%; inconclusive = no clear call, values can overlap the other calls
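Cells expressing the human receptor were seeded at 1500 cells/well, incubated overnight at 37 degrees C in 5% CO2, then exposed to library compounds with dopamine controls for 90 minutes at 37 degrees C before luminescent detection.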
Integrin act MD: qHTS for Activators of Integrin-Mediated Alleviation for Muscular Dystrophy; alpha7betagal myoblasts, beta-gal FDG fluorescence, 48 h; AID 624291, 2012; Potency, µM (top dose mostly 38.3 µM), hits mostly activators; 350,000 compounds, 0.064% hits; note: nearly all actives have a fitted effect of over 60% in size
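Alpha7betagal+/- myoblasts (passage 13) were plated 16-24 hr, then exposed to compounds (1:260 dilution of DMSO stock) for 48 hours at 37C. After MPER lysis, β-galactosidase reporter activity was read as FDG fluorescence (ex 480/em 540) after 30 minutes.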
DRD3 agonist: qHTS of D3 Dopamine Receptor Agonist: qHTS; 410,000 compounds, 0.58% hits; D3R DiscoveRx beta-arrestin cells, luminescence, 90 min; max activation, %; D(3) dopamine receptor (Homo sapiens), P35462; AID 652048, 2013; in the data active = max activation above about 30%
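Agonist-mode cell screen: cells plated at 1500/well and incubated overnight at 37 °C, then exposed to library compounds for 90 min at 37 °C. Detection reagent was added for 30–60 min at room temperature, and luminescence was read.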
IDH1 R132H inh: qHTS for Inhibitors of mutant isocitrate dehydrogenase 1 (IDH1): qHTS. Potency, µM (titrated, usually from 76.6 µM), most hits filed as inhibitors. AID 602179, 2012. IDH1-R132H enzyme, NADPH consumption, diaphorase/resazurin fluorescence. 390,000 compounds, 0.093% hits. Isocitrate dehydrogenase [NADP] cytoplasmic (Homo sapiens), O75874; note: nearly all actives have a fitted effect of over 65% in size
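IDH1-R132H (0.5 ug/mL) preincubated 30 min with compound, then NADPH (0.016 mM) and alpha-KG (2 mM) added; 80 min at RT, pH 7.5. Remaining NADPH coupled via diaphorase/resazurin to fluorescence (540/590 nm); concentration-response curves normalized to no-enzyme control.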
Each line names hits and unclear results; the compound was inactive in the other large screens. Most compounds without a hit are left out; they make up all but 2.9% or so of the library. Unless noted, calls come from the whole dose curve; as a rule, active = well fitted curve in the direction sought with a large enough effect; inconclusive = small, poorly fitted or top-dose-only effect, or another doubt; inactive = no such curve, though single readings can be large; an effect the other way counts as inactive or inconclusive.

Cc1ccc(C(=O)Nc2cccc(N(C)S(C)(=O)=O)c2)cc1S(=O)(=O)Nc1ccccc1	DRD3 agonist 44
CCN(C(=O)COC(=O)c1cnccn1)c1cccc2ccccc12	none
CC(C)/C=C/CN1CCN(CCCc2ccccc2)C(CCO)C1 (configuration not stated)	DRD3 antagonist -63.0
O=C(Nc1ccc(N2CCN(C(=O)c3ccco3)CC2)c(Cl)c1)c1cc2ccccc2o1	DRD3 agonist 35.5
O=C(O)CN=C(Nc1cc(Cl)cc(Cl)c1)NC(c1ccccc1)c1ccccc1	none (no result: B2AR arrestin, Integrin act MD, IDH1 R132H inh)
O=c1c2cccnc2[nH]c(=S)n1CCCN1CCN(c2ccc(F)cc2)CC1	DRD3 antagonist -65
O=C(Nc1cccnc1Cl)c1ccc(=O)oc1	none
Cc1ccc(/C=N/NC(=O)CNC(=O)c2cccs2)cc1	none
CCCCOc1ccc(-c2nnn(CCC(=O)N3CCOCC3)n2)cc1	DRD3 antagonist -96
Nc1cccc2c1C(=O)N(C(=O)/C=C/c1cccc(Br)c1)C2=O	none
COc1ccc(N(C(=O)c2ccco2)C(C(=O)NC2CCCC2)c2ccc(N(C)C)cc2)cc1 (configuration not stated)	DRD3 antagonist inconclusive
OC(CNC1CCCC1)COc1ccccc1Br (configuration not stated)	none
CCCCN(C)Cc1cc(=O)oc2cc3c(cc12)CCCC3	DRD3 antagonist -91
Cc1cc(C)cc(N(C(=O)CNC(=O)c2ccco2)C(C(=O)NC2CCCC2)c2cccnc2)c1 (configuration not stated)	none
CNCc1c(OCc2ccc(F)cc2)ccc2ccccc12	DRD3 antagonist -61
CCC(=O)N1CCc2cc(S(=O)(=O)NCCN3CCC(C)CC3)ccc21	DRD3 antagonist -90.0
O=C(O)c1cc(=O)cc(C(=O)O)[nH]1	DRD3 antagonist -82
Cc1ccc(S(=O)(=O)N(CC(=O)Nc2ccc(F)cc2F)Cc2ccc(F)cc2)cc1	none (no result: B2AR arrestin, DRD3 antagonist, Integrin act MD)
OCCC1CN(Cc2cc3c(cc2Cl)OCO3)CCN1C1CCCC1 (configuration not stated)	DRD3 antagonist -53
O=C(Nc1ccccc1C(F)(F)F)c1ncoc1-c1ccco1	none (no result: B2AR arrestin, DRD3 antagonist, Integrin act MD)
CCC(=O)Oc1c(Sc2ccc(Cl)cc2)c(C)nn1C(C)(C)C	none (no result: B2AR arrestin, DRD3 antagonist, Integrin act MD)
COc1ccccc1N1CCN(CCC(=O)Nc2cccc(Cl)c2)CC1	DRD3 antagonist -124.2
CCN1C(=NCCc2ccccn2)N[C@@H](c2cccc(C(F)(F)F)c2)C(C(=O)OC)=C1C	DRD3 antagonist -53
CCCCC1=CC2=C(c3ccco3)C(=O)C(C)(OC(=O)c3ccc(OC)cc3)C(=O)C2=CN1CCCOC(C)C (configuration not stated)	DRD3 antagonist -83
N#CC(C#N)=C1C=CC=CN1/C(=C\c1ccco1)C(=O)c1ccc(-c2ccccc2)cc1	DRD3 antagonist -92
Cc1cccc(OCC(O)CN2CCc3ccccc3C2)c1 (configuration not stated)	DRD3 antagonist -104.5
COc1cc(C2C(C(=O)OC(C)C)=C(C)N=C3SCCC(=O)N32)ccc1OCc1ccccc1 (configuration not stated)	none (no result: B2AR arrestin, DRD3 antagonist, Integrin act MD)
CCCCCCOc1ccc(C2C(=O)N(C3CCCCC3)CC(=O)N2CCCC)cc1 (configuration not stated)	none (no result: B2AR arrestin, DRD3 antagonist, Integrin act MD)
O=C(/C=C/c1ccco1)Nc1sc2c(c1C(=O)O)CCC2	none
CN(C)CCNC(=O)C12CC3(C)CC(C)(CC(C)(C3)C1)C2	DRD3 antagonist -51.9
O=C(CNC(=O)c1ccccc1F)NCc1ccccn1	none
COc1ccc(NC(=O)c2cc(Br)ccc2Cl)c([N+](=O)[O-])c1	none
COc1cccc(/C=C/C(=O)c2ccc(NC3=NCCCS3)cc2)c1	DRD3 antagonist -53.7
O=C(NCc1ccco1)C(c1ccncc1)N(C(=O)Cc1cccs1)c1ccccc1 (configuration not stated)	none
O=C(NCCC(=O)N1CCN(Cc2c(F)cccc2Cl)CC1)c1ccc(Cl)cc1	DRD3 agonist 65
OC1CN=C2CCCc3c2n(c2ccc(Cl)cc32)C1 (configuration not stated)	DRD3 antagonist -77.0
CN(C)C(=O)c1ccc2c(c1[N+](=O)[O-])C(=O)c1ccccc1C2=O	DRD3 antagonist inconclusive
Cc1ccc(S(=O)(=O)c2nc(S(=O)(=O)c3ccccc3)sc2N2CCN(C)CC2)cc1	DRD3 antagonist -85.8

From PubChem BioAssay
